Test results: PubChem BioAssay
“And” between values parts separate entries of the source, which are not always exact repeats. Equal values may be shown once. The source made the active and inactive calls.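 How the source made its calls, unless noted: active means mean z-score across replicates of 1.96 or higher in either the MELAS or the Rieske mutant cell line; inactive means the rest.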

How the values were obtained:
[1] = P. berghei load reduction in hepatocytes – cell-based, HepG2, luciferase luminescence, HepG2 viability, primary screen (AID 624349; in the data active means parasite load remaining mostly below about 12%, no sharp cut-off; inactive means mostly above about 10%;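 further: 100% = mean of DMSO negative control wells on the same plate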); conditions: P. berghei liver stage in HepG2, luciferase luminescence, concentration not given here; parasite load remaining: stronger effect = lower value; viability: measured here: HepG2 viability without parasites
[2] = Wnt pathway potentiators raising nuclear beta-catenin – imaging, WNT3A-conditioned medium, mouse C2C12, NPC library, primary screen (AID 1117326; in the data active means nuclear beta-catenin stimulation mostly above about 4.2%, no sharp cut-off; inactive means mostly below about 10%); conditions: stronger effect = higher value
[3] = stimulators of insulin release from INS-1E, primary screen, cell-based, 5 mM glucose, NPC library (AID 1117329;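 active means compound raises insulin release from rat beta cells at 5 mM glucose, no numeric limit stated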); conditions: rat INS-1E insulin secretion, at 10 µM, stronger effect = higher value
[4] = growth inhibition of GSK3B-pretreated HCT116 cells – cell-based, CellTiter-Glo, 0.2 to 20 µM (AID 1117336;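 active means compounds lowering colon cancer cell viability after pretreatment blocking the GSK3B kinase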); conditions: HCT116 viability after GSK3B inhibitor, at 20 µM, stronger effect = higher value
[5] = inhibition of endothelial tube formation, primary screen, imaging, VEGF stimulated, CD31 staining, tube area, NPC library (AID 1117340;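 active means compound that reduces growth-factor-driven endothelial tube area in a mixed cell culture, no cutoff stated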); conditions: VEGF-stimulated ADSC/ECFC co-culture, at 10 µM, stronger effect = higher value
[6] = GLP1 release stimulators, primary, NCI-H716, NPC library (AID 1117341;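 active means compound raises GLP1 secretion from the human gut endocrine cells, with no numeric limit stated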); conditions: NCI-H716 cells, at 10 µM, stronger effect = higher value
[7] = HCT116 colon cancer cell growth inhibition, primary screen, CellTiter-Glo luminescence, NPC library (AID 1117342;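 active means compounds that lower survival of HCT116 colon cancer cells in the luminescence readout, no numeric limit stated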); conditions: at 20 µM (top of the series)
[8] = reduced SW480 viability measured with CellTiter-Glo, NPC library, primary (AID 1117343;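 active means compounds that lower viability of the colon cancer cells in the luminescence readout, with no numeric limit stated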); conditions: CellTiter-Glo luminescence; at 20 µM (top of the series)
[9] = NPC library primary testing for decreased DLD-1 cell viability via CellTiter-Glo (AID 1117346;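 active means compounds that lower survival of DLD-1 colon cancer cells in the luminescence readout, no cutoff given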); conditions: DLD-1 viability, CellTiter-Glo luminescence; at 20 µM (top of the series)
[10] = molecular target: 6-phosphogluconate dehydrogenase, decarboxylating (Homo sapiens) (UniProt P52209); assay: inhibition of human phosphogluconate dehydrogenase – biochemical, recombinant enzyme, NADPH absorbance, primary screen (AID 1159550;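 active means at least 20% inhibition of 6-phosphogluconate dehydrogenase activity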); conditions: recombinant 6PGD, NADPH absorbance 341 nm; at 10 µM; stronger effect = higher value
6-phosphogluconate dehydrogenase, decarboxylating (Homo sapiens), sequence (P52209 whole entry, looked up): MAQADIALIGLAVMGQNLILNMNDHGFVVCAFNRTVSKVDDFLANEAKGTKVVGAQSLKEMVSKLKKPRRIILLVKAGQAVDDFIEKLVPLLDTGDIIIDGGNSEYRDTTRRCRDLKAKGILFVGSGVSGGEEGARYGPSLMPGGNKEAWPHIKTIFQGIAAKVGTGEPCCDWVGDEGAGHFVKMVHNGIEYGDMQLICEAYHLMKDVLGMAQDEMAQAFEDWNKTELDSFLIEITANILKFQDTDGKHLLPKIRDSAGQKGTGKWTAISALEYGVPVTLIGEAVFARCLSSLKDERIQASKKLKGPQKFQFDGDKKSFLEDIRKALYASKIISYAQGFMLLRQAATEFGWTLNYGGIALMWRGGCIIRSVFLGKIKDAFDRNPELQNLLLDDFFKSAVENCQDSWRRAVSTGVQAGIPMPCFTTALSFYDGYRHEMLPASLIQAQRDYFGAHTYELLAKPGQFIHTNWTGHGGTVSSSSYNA

[11] = EMT-state selective cytotoxicity in co-culture – imaging, PC-3E GFP, TEM4-18 mCherry, primary screen (AID 1345086;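 active means compounds killing one labelled cell type while sparing the other, by normalised counts and ratio limits, not self-fluorescent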;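 on all read-outs here: cells exposed to compound for 72 h before imaging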;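 on red/green cell ratio (normalised): normalised mesenchymal count divided by normalised epithelial count so high means epithelial killing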); conditions: PC-3E GFP / TEM4-18 mCherry co-culture, imaging cell counts, at 1 µM; for red/green cell ratio (normalised): actives lie on both sides
[12] = tested on: Aerobactin synthetase IucA (Klebsiella pneumoniae hvKP1); assay: IucA enzyme inhibition, primary screen, biochemical, Spectrum library (AID 1346200; call rule not given here;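 further: 100% = wells without compound and 0% = wells lacking enzyme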); conditions: malachite green pyrophosphate, A620, at 8 µM, stronger effect = lower value
[13] = viability loss with induced miR-34 in A549 – imaging, A549 dox-inducible miR-34, nuclei and caspase counts, primary screen (AID 1347080;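 active means compounds whose cell count with miR-34 switched on is under 0.7 times the count with it off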); conditions: A549 miR-34 inducible, Hoechst nuclei count, 48 h
[14] = MELAS cybrid and Rieske KO viability enhancers – cell-based, MELAS cybrids, Rieske KO mouse fibroblasts, CellTiter-Glo, primary screen (AID 1508586); conditions: low glucose;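 further: z relative to plate mean and SD of compound and empty wells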
[15] = molecular target: NAD(+) hydrolase SARM1 (Homo sapiens) (UniProt Q6SZW1); assay: blocking NAD cleavage by SARM1 SAM-TIR – cell lysate, NAD-Glo luminescence (AID 1508614;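 active means compound whose remaining NAD level is above about 45 nM, limit read from the data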); conditions: SAM-TIR HEK293T lysate NADase, at 1 µM, stronger effect = higher value
NAD(+) hydrolase SARM1 (Homo sapiens), sequence (Q6SZW1 whole entry, looked up, the tested form may be a part): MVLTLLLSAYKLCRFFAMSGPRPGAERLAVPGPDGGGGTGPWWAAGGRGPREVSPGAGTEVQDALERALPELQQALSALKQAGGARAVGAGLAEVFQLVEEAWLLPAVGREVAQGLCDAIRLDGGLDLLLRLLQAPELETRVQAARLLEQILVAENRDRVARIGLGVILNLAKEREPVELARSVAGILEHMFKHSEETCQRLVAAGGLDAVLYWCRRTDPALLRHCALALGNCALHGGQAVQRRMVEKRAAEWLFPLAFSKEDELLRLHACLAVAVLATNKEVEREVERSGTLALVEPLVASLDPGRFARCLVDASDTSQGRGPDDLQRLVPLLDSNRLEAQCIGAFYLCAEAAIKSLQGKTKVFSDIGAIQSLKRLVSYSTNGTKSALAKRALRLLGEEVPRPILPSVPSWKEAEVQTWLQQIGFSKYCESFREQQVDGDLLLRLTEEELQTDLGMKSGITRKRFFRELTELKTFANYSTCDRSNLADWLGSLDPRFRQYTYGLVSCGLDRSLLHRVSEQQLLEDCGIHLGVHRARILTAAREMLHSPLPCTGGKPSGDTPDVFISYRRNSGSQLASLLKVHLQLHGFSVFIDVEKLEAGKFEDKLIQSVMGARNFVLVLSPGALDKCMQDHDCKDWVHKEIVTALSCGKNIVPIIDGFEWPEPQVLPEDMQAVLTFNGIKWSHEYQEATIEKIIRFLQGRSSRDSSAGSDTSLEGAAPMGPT

[16] = molecular target: Mitogen-activated protein kinase 7 (Homo sapiens) (UniProt Q13164); assay: Gal4-ERK5 driven luciferase induction – cell-based, HTS, primary screen (AID 1508626;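 active means luciferase signal above three times the same-plate solvent-only control wells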;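 further: luciferase driven by Gal4-ERK5 fusion binding five Gal4 sites before minimal TATA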); conditions: HeLa Gal4-ERK5 transactivation, 18 h, at 5 µM, stronger effect = higher value
Mitogen-activated protein kinase 7 (Homo sapiens), sequence (Q13164 whole entry, looked up, the tested form may be a part): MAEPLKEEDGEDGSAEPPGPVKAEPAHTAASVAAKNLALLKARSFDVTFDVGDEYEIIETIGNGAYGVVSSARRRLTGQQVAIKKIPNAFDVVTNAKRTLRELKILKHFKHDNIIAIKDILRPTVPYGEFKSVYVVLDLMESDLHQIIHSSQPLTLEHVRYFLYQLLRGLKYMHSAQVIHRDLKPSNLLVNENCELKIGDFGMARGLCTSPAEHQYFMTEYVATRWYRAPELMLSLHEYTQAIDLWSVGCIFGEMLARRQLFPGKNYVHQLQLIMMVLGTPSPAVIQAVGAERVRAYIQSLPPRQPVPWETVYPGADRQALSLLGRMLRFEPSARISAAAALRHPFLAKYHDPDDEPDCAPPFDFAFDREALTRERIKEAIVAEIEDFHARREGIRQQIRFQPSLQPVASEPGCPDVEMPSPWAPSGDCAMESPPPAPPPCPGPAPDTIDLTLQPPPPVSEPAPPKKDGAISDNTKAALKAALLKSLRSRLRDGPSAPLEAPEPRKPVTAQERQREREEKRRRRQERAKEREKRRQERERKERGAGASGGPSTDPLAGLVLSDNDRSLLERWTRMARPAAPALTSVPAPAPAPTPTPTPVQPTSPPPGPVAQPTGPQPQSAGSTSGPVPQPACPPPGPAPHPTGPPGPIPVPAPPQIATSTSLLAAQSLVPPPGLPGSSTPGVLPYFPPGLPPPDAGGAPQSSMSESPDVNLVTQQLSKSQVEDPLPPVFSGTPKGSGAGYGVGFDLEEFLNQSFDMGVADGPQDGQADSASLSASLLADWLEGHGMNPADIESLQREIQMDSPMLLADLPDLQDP

[17] = galactose survival enhancers in mitochondrial complex I cybrids – cell-based, galactose medium, ATP luminescence, primary screen (AID 1645843;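 active means z-score of at least 1.8 in each of two replicates, scored against plate mean and spread of sample wells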;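 further: positive z means more ATP and so rescue of galactose-driven cybrid death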); conditions: complex I mutant cybrid cells, 72 h, stronger effect = higher value
[18] = yeast 75Q aggregation reduction – 75Q-TubU reporter (AID 1593); conditions: Yeast 75Q polyglutamine aggregation reporter
[19] = blockers of cytochrome c efflux from mitochondria – biochemical, purified mitochondria (AID 1603); conditions: stronger effect = lower value;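 further: mouse liver mitochondria challenged with calcium chloride; signal normalized to the plate average as 100%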
[20] = polyglutamine aggregate formation blockers (AID 1604); conditions: polyglutamine-induced protein aggregation inhibition assay; stronger effect = higher value; tested at 2.5 µM
[21] = measured here: epithelial PC-3E GFP cell survival
[22] = measured here: mesenchymal TEM4-18 mCherry cell survival
[23] = MELAS cybrid survival, CellTiter-Glo 48 h, stronger effect = higher value
[24] = Rieske KO mouse fibroblast survival, CellTiter-Glo 72 h

What does the source list for `Clc1ccc(CO/N=C(\Cn2ccnc2)c2ccc(Cl)cc2Cl)c(Cl)c1`?
parasite load remaining [1]: 88.3% (inactive) and 30.5% (inactive) and 1.97% (inactive); viability [1]: 76.2% and 91.5% and 53%; nuclear beta-catenin stimulation ([2]; at 10 µM): 27.8% (inactive); nuclear beta-catenin stimulation ([2]; stimulation, at 2 µM): 3.3%; insulin secretion stimulation [3]: -0.7% (inactive); viability decrease [4]: 101% (active); tube area decrease [5]: 109% (active); GLP1 secretion stimulation [6]: 25.7% (active); inhibition of viability [7]: 101% (active); viability decrease (inhibition) [8]: 141% (active); viability decrease (inhibition) [9]: 103% (active); inhibition [10]: -14.7% (inactive); red/green cell ratio (normalised) ([11]; counts scaled to control wells, 1 = unselective): 1.02 (inactive); normalised cell number [11, 21]: 1.03; normalised cell number [11, 22]: 1.05; activity remaining [12]: 128% (inactive); fold change ([13]; stronger effect = lower value): 0.851 (inactive); fold change ([13]; stronger effect = lower value, cell number ratio, induced over uninduced): 1.12 (inactive); fold change ([13]; measured here: relative caspase fold change +Dox/-Dox): 1.03 and 1.16; cell count ([13]; measured here: total cells with miR-34 induction, stronger effect = lower value): 7740 and 6080; cell count ([13]; measured here: total cells without miR-34 induction): 6900 and 7140; z-score [14, 23]: -0.195 (inactive) and 0.269 (inactive); z-score [14, 24]: 0.707 and 1.28; remaining NAD [15]: 10 nM (inactive); luciferase signal [16]: 52 AU (inactive); z-score [17]: -2.53 (inactive)

Which nuclear beta-catenin stimulation ([2]; at 10 µM) does the source give for `O=C(CBr)Nc1ccc(Cl)cc1C(=O)c1ccccc1F` here?
Its nuclear beta-catenin stimulation is -1.3% (inactive).

What about the nuclear beta-catenin stimulation ([2]; stimulation, at 2 µM) of the same molecule?
Its nuclear beta-catenin stimulation is -1%.

What about the insulin secretion stimulation [3] of the same molecule?
The insulin secretion stimulation was 18.8% (inactive).

And the viability decrease [4]?
The viability decrease was 84.8% (active).

What about the tube area decrease [5] of the same molecule?
The tube area decrease was 108% (active).

What about the GLP1 secretion stimulation [6] of the same molecule?
The GLP1 secretion stimulation was 21.4% (active).

And the inhibition of viability [7]?
Its inhibition of viability is 57.5% (active).

What about the viability decrease (inhibition) [8] of the same molecule?
The viability decrease (inhibition) was 95.3% (active).

And the viability decrease (inhibition) [9]?
Its viability decrease (inhibition) is 64.7% (active).

Which results are given for `CCOC(=O)NC(O)C(Cl)(Cl)Cl` (stereo not drawn)?
nuclear beta-catenin stimulation ([2]; at 10 µM): -0.2% (inactive); nuclear beta-catenin stimulation ([2]; stimulation, at 2 µM): 2.2%; insulin secretion stimulation [3]: 0.3% (inactive); viability decrease [4]: -4.2% (inactive); tube area decrease [5]: -20.4% (inactive); GLP1 secretion stimulation [6]: 0.8% (inactive); inhibition of viability [7]: -2.5% (inactive); viability decrease (inhibition) [8]: 16.2% (inactive); viability decrease (inhibition) [9]: 4.55% (inactive)

With `O=P1(N(CCCl)CCCl)NCCCO1` (stereo not drawn) as the molecule, how does the score [18] read?
The score was 0.77.

And the cytochrome c release ratio [19]?
The cytochrome c release ratio was 1.

What about the inhibition of aggregation [20] of the same molecule?
Its inhibition of aggregation is 69.7%.

What about the nuclear beta-catenin stimulation ([2]; at 10 µM) of the same molecule?
Its nuclear beta-catenin stimulation is 1% (inactive).

What about the nuclear beta-catenin stimulation ([2]; stimulation, at 2 µM) of the same molecule?
Its nuclear beta-catenin stimulation is 0.9%.

What about the insulin secretion stimulation [3] of the same molecule?
Its insulin secretion stimulation is -1% (inactive).

And the viability decrease [4]?
Its viability decrease is -1.15% (inactive).

What about the tube area decrease [5] of the same molecule?
The tube area decrease was 16.1% (inactive).

What about the GLP1 secretion stimulation [6] of the same molecule?
The GLP1 secretion stimulation was 1.6% (inactive).

And the inhibition of viability [7]?
The inhibition of viability was -24.2% (inactive).

What about the viability decrease (inhibition) [8] of the same molecule?
Its viability decrease (inhibition) is 101% (active).

And the viability decrease (inhibition) [9]?
The viability decrease (inhibition) was -8.15% (inactive).

What about the inhibition [10] of the same molecule?
The inhibition was -5.23% (inactive).

What about the red/green cell ratio (normalised) [11] of the same molecule?
Its red/green cell ratio (normalised) is 1.26 (inactive).

What about the normalised cell number [11, 21] of the same molecule?
The normalised cell number was 1.18.

And the normalised cell number [11, 22]?
Its normalised cell number is 1.48.

And the activity remaining [12]?
The activity remaining was 120% (inactive).

And the z-score [14, 23]?
Its z-score is 0.187 (inactive) and -0.193 (inactive).

What about the z-score [14, 24] of the same molecule?
The z-score was -0.0217 and -1.38.

And the remaining NAD [15]?
Its remaining NAD is 10 nM (inactive).

What about the luciferase signal [16] of the same molecule?
The luciferase signal was 84 AU (inactive).

And the z-score [17]?
Its z-score is 0.055 (inactive) and 0.19 (inactive) and -0.255 (inactive).

With `Clc1ccc(COC(Cn2ccnc2)c2ccc(Cl)cc2Cl)cc1` (stereo not drawn) as the molecule, how does the score [18] read?
Its score is 0.26.

What about the cytochrome c release ratio [19] of the same molecule?
The cytochrome c release ratio was 0.38.

What about the inhibition of aggregation [20] of the same molecule?
The inhibition of aggregation was 43.9%.

And the nuclear beta-catenin stimulation ([2]; at 10 µM)?
Its nuclear beta-catenin stimulation is 3.6% (inactive).

What about the nuclear beta-catenin stimulation ([2]; stimulation, at 2 µM) of the same molecule?
Its nuclear beta-catenin stimulation is 4.8%.

What about the insulin secretion stimulation [3] of the same molecule?
The insulin secretion stimulation was 2.8% (inactive).

What about the viability decrease [4] of the same molecule?
The viability decrease was 101% (active).

And the tube area decrease [5]?
The tube area decrease was 108% (active).

What about the GLP1 secretion stimulation [6] of the same molecule?
Its GLP1 secretion stimulation is 23.9% (active).

And the inhibition of viability [7]?
Its inhibition of viability is 102% (active).

And the viability decrease (inhibition) [8]?
Its viability decrease (inhibition) is 123% (active).

And the viability decrease (inhibition) [9]?
Its viability decrease (inhibition) is 103% (active).

What about the inhibition [10] of the same molecule?
The inhibition was -10.8% (inactive).

What about the red/green cell ratio (normalised) [11] of the same molecule?
The red/green cell ratio (normalised) was 1.13 (inactive).

What about the normalised cell number [11, 21] of the same molecule?
The normalised cell number was 0.92.

And the normalised cell number [11, 22]?
Its normalised cell number is 1.04.

And the activity remaining [12]?
The activity remaining was 123% (inactive).

What about the z-score [14, 23] of the same molecule?
Its z-score is -0.276 (inactive) and 1.78 (inactive).

And the z-score [14, 24]?
The z-score was 0.45 and 0.962.

What about the remaining NAD [15] of the same molecule?
Its remaining NAD is 10 nM (inactive).

And the luciferase signal [16]?
The luciferase signal was 60 AU (inactive).

And the z-score [17]?
The z-score was -1.53 (inactive).
